AID504770 – growth inhibitors of E. coli YBA685 in a screen for V. cholerae RctB (chromosome II replication) inhibitors | z-score (test concentration not listed) | E. coli YBA685 rctB-dependent plasmid, OD600 growth, 3 h; stronger effect = lower value | 0.27% of 130,000 active | AID 504770; in the data active = z-score below about -2, passing the limit was not always enough
Mtb MenB inh – inhibitors of Mycobacterium tuberculosis MenB enzyme | P9WNP5 | MenB enzyme assay, absorbance read-out | inhibition, % (concentration not given with the values) | 0.43% of 100,000 active | AID 540299; in the data active = inhibition above about 21%, passing the limit was not always enough
Mtb MbtI inh – MbtI salicylate synthase inhibition. inhibition, % (concentration not given with the values). purified MbtI enzyme, fluorescence intensity read-out. P9WFX0. 0.89% of 100,000 active; in the data active = inhibition mostly above about 56%, no sharp cut-off; inactive = mostly below about 77%
Target sequence (P9WFX0 whole entry, looked up): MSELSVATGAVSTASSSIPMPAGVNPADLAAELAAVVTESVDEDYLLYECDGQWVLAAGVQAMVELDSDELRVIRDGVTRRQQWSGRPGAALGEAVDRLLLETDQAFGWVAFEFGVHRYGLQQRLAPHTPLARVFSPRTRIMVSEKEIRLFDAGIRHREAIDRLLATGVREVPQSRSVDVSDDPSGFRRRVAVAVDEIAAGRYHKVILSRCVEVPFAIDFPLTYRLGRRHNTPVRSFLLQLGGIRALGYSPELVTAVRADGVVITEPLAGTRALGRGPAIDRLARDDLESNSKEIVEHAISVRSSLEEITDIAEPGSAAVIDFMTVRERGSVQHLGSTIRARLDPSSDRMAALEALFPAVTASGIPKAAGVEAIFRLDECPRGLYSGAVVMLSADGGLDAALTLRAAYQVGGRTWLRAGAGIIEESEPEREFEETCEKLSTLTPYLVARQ
Polio RdRp inh – inhibitors of poliovirus RNA polymerase binding and polymerization. poliovirus polymerase elongation, fluorescence polarization; stronger effect = lower value. % elongation, % (compound at 16.7 µg/mL). 0.66% of 150,000 active; in the data active = % elongation below about 90%
Active calls of the source: *; · = no result given; ! = not confirmed by another sample. A selection: hits, their analogues and other compounds. The true share with any hit is near 1.4%.

SMILES	AID504770	Mtb MenB inh	Mtb MbtI inh	Polio RdRp inh
Cc1cc(C)n(CCCNC(=O)CSc2nc(C)c(C)n2C2CCCCC2)n1	-1.7	-12	-2	105
CC(c1nc2ccccc2c(=O)[nH]1)N1CCN(Cc2ccc(Cl)s2)CC1 (stereo not drawn)	1.1	-7	9	-3.0*
NC(=S)c1ccccn1	-1.1	-30	10	20*
N#CC1=C(SCc2ccccc2)SC(CO)NC1=O (stereo not drawn)	0.5	38*	11	100
COc1ccc(-c2nnc3sc(C(C)N4C(=O)c5ccccc5C4=O)nn23)cc1 (stereo not drawn)	-0.25	-11	5	102
Cc1ccccc1Nc1nc(N)nc(COC(=O)CCCN=C2NS(=O)(=O)c3ccccc32)n1	0.65	-1	-8	86*
COc1ccc(CNc2nccs2)cc1OC	1.3	29*	4	101
CN(CCCN)Cc1ccccc1	-0.15	-1	13	99
CCNc1nc(Cl)nc(NCC)n1	-0.1	·	-3	101
COc1ccc(/C=C(\C#N)C(N)=S)cc1	1.5	-56	20	104
CSc1ncc2c(n1)-c1ccccc1N(C)S2(=O)=O	-0.9	0	65	101
Cc1ccc(NC(=O)C(C)NC(=O)C(c2ccccc2)c2ccccc2)cc1C (stereo not drawn)	-0.45	·	-10	·
CC1=NN(c2ccccc2)C(=O)C1C(=O)O (stereo not drawn)	1.3	-23	-3	102
O=C1c2ccccc2-c2onc3c(Cl)ccc1c23	1.8	-26	1	100
CN1C2CCC1CC(NC1CCCCC1)C2 (stereo not drawn)	1.2	4	·	80*
COC(=O)c1sc(NC(=O)c2ccccc2)c(C(=O)OC)c1C	-0.85	-28	·	68*
Cc1oc2ncn(C)c(=O)c2c1C(=O)N(C)c1ccc(F)cc1	-0.35	-6	-21	104
COc1cccc(NC(=O)C(C)N(C)c2ccccc2)c1 (stereo not drawn)	-0.65	13	0	102
Cc1noc(C)c1COC(=O)[C@@H](NC(=O)Cc1cccc2ccccc12)C(C)C	-0.35	10	-2	105
Cc1ccc(/C(N)=N\O)n1C	1.6	52*	·	102
O=C(CC1Sc2ncnn2C1=O)Nc1ccc(Br)cc1 (stereo not drawn)	1.7	·	99*	·
CC(C)Cn1c(=S)[nH]c2ccccc21	0.7	0	17	99
Cc1cccc(C)c1NC(=S)SCC(N)=O	-1.2	·	·	·
S=c1cc(-c2ccccc2)ss1	0.9	-9	94*	88*
Cc1ccc(C2=NS(=O)(=O)N(C)C(C(=O)Nc3sc4c(c3C(N)=O)CCCC4)=C2)cc1	-0.15	-67	58*	94
SMILES	AID504770	Mtb MenB inh	Mtb MbtI inh	Polio RdRp inh
CNC(=O)c1ccc(CN2CCc3ccccc3C2)cc1	-0.35	27*	0	102
Cn1cc(NC(=O)NCc2ccc3c(c2)OCO3)c2ccccc21	-0.05	-2	88	101
COc1ccc(CCNC(=S)N2CCCC2)cc1OC	-0.95	-24	-16	100
Cc1c(C#N)c(NC(=O)Cc2c(Cl)cccc2Cl)n(C2CCCCC2)c1C	0.15	0	-4	·
Cc1cccc(N(C(=O)c2csnn2)C(C(=O)NC2CCCCC2)c2ccco2)c1 (stereo not drawn)	-0.1	0	-4	101
Cc1ccc(C(=O)NC2(O)C(=O)c3ccccc3C2=O)cn1	-0.6	·	·	·
COc1ccc(CNC(=O)CSC(C)(C)C)cc1OC	-4.6*	-13	-10	100
Cn1c(CNC(=O)c2ccccc2)n[nH]c1=S	-0.5	4	36	104
Cc1ccc2[nH]c(=S)oc2c1	0.45	-28	61*	99
Nc1sc2c(c1C(=O)Nc1cccc(Cl)c1)CCCCC2	0.05	-14	·	104
CN1C(=O)C(=Cc2cn(CC(=O)O)c3ccccc23)C(=O)N(C)C1=S	1.6	-43	75*	103
C/C(=N\N)c1c(-c2ccccc2)[nH][nH]c1=O	0.95	-19	-12	101
CCNC(=O)c1ccc(NS(C)(=O)=O)cc1	-0.65	-3	-13	101
COc1ccc2c(c1)CC/C(=C/c1ccc(N3CCOCC3)cc1)C2=O	-0.2	-11	-2	104
CCOc1ccc(-c2csc(/C(C#N)=C/Nc3ccc4c(c3)OCO4)n2)cc1	-0.25	·	·	·
C=CCN(CC=C)C(=O)C[n+]1ccc(C(N)=O)cc1	-4*	-15	0	103
O=C(Cn1ncn2cccc2c1=O)N1CCc2ccccc2C1	-4.1	·	·	·
O=c1oc(Cl)c(Cl)c2ccccc12	·	-9	4	90*!
CCN(CC)c1nc2n(c(=S)n1)CCS2	0.9	30*	-2	102
NS(=O)(=O)c1ccc(-n2cccc2C=C2C(=O)NC(=S)NC2=O)cc1	-0.5	-6	97*	100
CC1CN(Cn2c(=S)oc3ccccc32)CC(C)O1 (stereo not drawn)	-0.9	-28	60	90*
CC(C)(C)c1ccc(OCCn2cccc2/C=C2/C(=N)N3C=CSC3=NC2=O)cc1	1.1	4	1	101
O=C(COCc1cc(-c2ccc3c(c2)OCO3)on1)Nc1ccc(OC(F)(F)F)cc1	-2.5*	-22	13	100
COC(=O)Nc1sc(C)cc1C(=O)OC	-0.25	3	-3	99
CN1CCN(C(=O)c2cc3c(-c4ccc(Cl)cc4)nn(C)c3s2)CC1	1.7	·	·	·
SMILES	AID504770	Mtb MenB inh	Mtb MbtI inh	Polio RdRp inh
CC1=C(C)NC(=S)SC1	1.6	-20	97*	99
O=C(c1cc(O)ccc1O)c1coc2ccc(O)cc12	0.55	13	100*	101
CCn1c(O)c(N=NC(N)=S)c2ccccc21	0.05	-66	78	76*
CCN1CCc2c(OCC(=O)NC3CCCCC3)cccc2C1=O	-0.35	-11	-7	100
N=CC1=C(O)c2ccccc2C1=O	-0.35	-15	20	103
O=C1NC(=O)/C(=C\c2ccccc2)S1	0.3	·	·	·
O=c1[nH]nc2c3c(cccc13)-c1ccccc1-2	1	58*	1	99
O=S(=O)(NNc1nccc(-c2cccnc2)n1)c1cccc(C(F)(F)F)c1	-1	5	55*	101
Cc1ccc2[nH]c(O)c(N=NC(=O)Cc3cn4ccsc4n3)c2c1	0.6	-44	-6	96
CC(C)(C)NC(=O)CSC1=C(C#N)C(c2ccco2)C2=C(CCCC2=O)N1 (stereo not drawn)	1.2	·	·	·
COc1ccc(CNC(=O)CCC2CCCC2)cc1OC	0.2	11	-37	101
O=C(Oc1cc(Cl)cc(Cl)c1)C12CC3CC(CC(C3)C1)C2	0.1	-9	-8	108
Cc1nn(C(C)CN)c(C)c1C (stereo not drawn)	1.9	34*	-3	101
Nn1c(Cc2ccccc2)nc2sc3c(c2c1=O)CCCC3	0.5	-7	-3	98
O=C(O)c1ccccc1-c1ccc(-c2cc(C(=O)O)c3cc(F)ccc3n2)o1	-2.7*	-80	2	98
S=c1[nH]nc(C2COc3ccccc3O2)o1 (stereo not drawn)	-0.65	-121	73*!	98
O=c1c(=NNc2ccccc2)c(=O)c2ccccc12	1.1	-348	16	98
S=C=NCCn1ccc2ccccc21	-3.8*	-77	93*	102
CN(c1ccccc1)S(=O)(=O)c1ccc(Cl)cc1	-0.75	-18	·	106
CCOC(=O)c1cnc2ccc(OCC)cc2c1NCCN(C)C	-0.95	-9	35	101
CCOC(=O)Cn1c(=O)c(C2OCCO2)cc2c(C)ccc(C)c21	-0.35	-25	2	99
COc1cc(Cl)ccc1N=NN1CCOCC1	-3.9*	·	·	·

Source: PubChem (ICCB-Longwood Screening Facility, Harvard Medical School)
